The values below come from paper PMC7862700, “An all-to-all approach to the identification of sequence-specific readers for epigenetic DNA modifications on cytosine”.

Common to all, as to experiment: DAPPL (digital affinity profiling via proximity ligation, sequencing); 10 mM Tris-HCl pH 7.5, 50 mM NaCl, 1 mM DTT, 4% glycerol, room temperature, 30 min; GST-TFs on glutathione beads, 16-mer random dsDNA library, 0.1% formaldehyde crosslink after washing; high values mean tight binding
Common to all, as to conditions: protein: recombinant; tags: N-terminal GST; dsDNA, one strand shown

Assay [1] addresses T1, ERF (Homo sapiens, UniProt P50548 1-548).
T1 sequence: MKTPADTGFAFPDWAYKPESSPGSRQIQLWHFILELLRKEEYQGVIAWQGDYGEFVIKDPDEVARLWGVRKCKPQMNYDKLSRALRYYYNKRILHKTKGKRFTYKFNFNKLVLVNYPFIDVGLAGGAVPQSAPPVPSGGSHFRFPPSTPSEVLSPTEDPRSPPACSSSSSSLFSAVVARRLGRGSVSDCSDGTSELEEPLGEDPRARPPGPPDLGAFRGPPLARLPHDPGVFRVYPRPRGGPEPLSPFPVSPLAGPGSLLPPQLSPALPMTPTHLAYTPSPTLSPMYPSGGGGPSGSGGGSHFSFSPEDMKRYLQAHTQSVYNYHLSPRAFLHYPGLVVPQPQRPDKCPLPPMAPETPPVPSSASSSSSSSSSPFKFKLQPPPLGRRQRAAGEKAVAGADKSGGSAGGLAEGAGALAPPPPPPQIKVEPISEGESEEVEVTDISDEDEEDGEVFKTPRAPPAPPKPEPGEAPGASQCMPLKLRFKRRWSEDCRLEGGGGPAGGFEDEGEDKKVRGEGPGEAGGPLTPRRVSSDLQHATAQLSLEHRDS
In short, it runs like this:
(§1)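 Human transcription factors carrying a GST fusion were produced in yeast, bound to glutathione beads, tagged with DNA barcodes and pooled together with a tag-only sample. Each pool was held with 200 nmole of a random double-stranded 16-mer DNA library in Tris/NaCl/DTT/glycerol buffer for 30 min at room temperature, then washed, crosslinked in 0.1% formaldehyde, proximity-ligated with BsaI/T4 ligase (1 h, 37 °C), PCR-amplified and sequenced on an Illumina NextSeq500. Binding signal is the read frequency of each hexamer for a given factor divided by its frequency in the tag-only sample.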

Assay [2] has as its target T2, ETV3L (Homo sapiens, UniProt Q6ZN32 1-361).
T2 sequence: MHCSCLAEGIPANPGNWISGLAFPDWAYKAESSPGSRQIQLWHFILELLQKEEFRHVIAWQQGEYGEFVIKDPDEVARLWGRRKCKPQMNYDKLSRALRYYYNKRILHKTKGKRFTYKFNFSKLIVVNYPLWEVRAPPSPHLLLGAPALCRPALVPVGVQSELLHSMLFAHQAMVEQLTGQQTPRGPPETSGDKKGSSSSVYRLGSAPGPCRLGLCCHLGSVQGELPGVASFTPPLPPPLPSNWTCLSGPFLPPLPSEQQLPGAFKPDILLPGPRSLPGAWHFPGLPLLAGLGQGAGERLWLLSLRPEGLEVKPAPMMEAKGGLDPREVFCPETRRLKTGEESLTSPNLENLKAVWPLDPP
An outline of the steps:
as §1

Assay [3] deals with T3, ETS2 (Homo sapiens, UniProt P15036 1-469).
T3 sequence: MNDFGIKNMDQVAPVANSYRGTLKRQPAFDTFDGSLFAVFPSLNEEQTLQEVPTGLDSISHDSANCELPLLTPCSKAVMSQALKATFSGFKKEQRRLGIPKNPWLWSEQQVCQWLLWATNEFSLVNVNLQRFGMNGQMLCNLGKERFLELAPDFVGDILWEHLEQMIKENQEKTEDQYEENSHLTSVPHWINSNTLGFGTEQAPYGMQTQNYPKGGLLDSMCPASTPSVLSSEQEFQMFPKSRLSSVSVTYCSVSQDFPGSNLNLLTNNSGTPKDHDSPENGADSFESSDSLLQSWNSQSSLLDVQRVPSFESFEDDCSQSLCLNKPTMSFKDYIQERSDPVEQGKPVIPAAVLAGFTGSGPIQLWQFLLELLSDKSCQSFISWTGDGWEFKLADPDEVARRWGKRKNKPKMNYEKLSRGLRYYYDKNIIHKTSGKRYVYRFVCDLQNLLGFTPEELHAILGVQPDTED
An outline of the steps:
as §1

The target in assay [4] is T4, SPDEF (Homo sapiens, UniProt O95238 1-335).
T4 sequence: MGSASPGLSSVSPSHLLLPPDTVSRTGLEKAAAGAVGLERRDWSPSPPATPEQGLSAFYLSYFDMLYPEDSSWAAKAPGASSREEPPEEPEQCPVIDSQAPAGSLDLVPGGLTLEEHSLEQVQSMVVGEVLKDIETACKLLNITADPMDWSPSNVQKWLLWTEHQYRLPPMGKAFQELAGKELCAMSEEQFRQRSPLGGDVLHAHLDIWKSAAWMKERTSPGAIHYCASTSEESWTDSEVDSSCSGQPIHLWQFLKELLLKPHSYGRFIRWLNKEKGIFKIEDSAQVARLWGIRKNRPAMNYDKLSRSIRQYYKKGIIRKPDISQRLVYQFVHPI
An outline of the steps: as §1

Assay [5] concerns the target T5, ETV7 (Homo sapiens, UniProt Q9Y603 1-341).
T5 sequence: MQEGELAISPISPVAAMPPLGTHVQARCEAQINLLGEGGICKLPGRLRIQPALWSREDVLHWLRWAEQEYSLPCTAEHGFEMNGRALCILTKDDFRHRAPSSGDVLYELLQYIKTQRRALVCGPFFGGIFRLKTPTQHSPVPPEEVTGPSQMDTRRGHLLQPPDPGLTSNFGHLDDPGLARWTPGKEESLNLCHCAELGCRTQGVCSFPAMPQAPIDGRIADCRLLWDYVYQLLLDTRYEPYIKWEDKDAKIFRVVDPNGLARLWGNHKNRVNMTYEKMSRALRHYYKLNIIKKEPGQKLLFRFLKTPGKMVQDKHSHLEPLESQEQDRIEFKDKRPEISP
An outline of the steps:
as §1

In assay [6] the target is T6, ELF5 (Homo sapiens, UniProt Q9UKW6-2 1-255).
T6 sequence: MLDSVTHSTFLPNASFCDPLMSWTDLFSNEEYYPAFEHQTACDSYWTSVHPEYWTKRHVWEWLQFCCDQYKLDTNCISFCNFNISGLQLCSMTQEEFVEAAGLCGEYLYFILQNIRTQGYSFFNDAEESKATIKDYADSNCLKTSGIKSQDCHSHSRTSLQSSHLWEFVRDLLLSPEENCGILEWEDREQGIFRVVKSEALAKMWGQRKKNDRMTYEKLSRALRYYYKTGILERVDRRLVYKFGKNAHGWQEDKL
In short, it runs like this: as §1

For assay [7], the target named is T7, ETV3 (Homo sapiens, UniProt P41162-2 1-143).
T7 sequence: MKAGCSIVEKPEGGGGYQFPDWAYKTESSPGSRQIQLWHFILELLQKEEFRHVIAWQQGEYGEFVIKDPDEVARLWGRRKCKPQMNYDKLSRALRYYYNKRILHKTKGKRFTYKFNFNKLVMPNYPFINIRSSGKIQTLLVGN
In short, it runs like this:
as §1

The target of assay [8] is ETV6 (Homo sapiens, UniProt P41212 1-452). An outline of the steps: as §1
ETV6, sequence (P41212 whole entry): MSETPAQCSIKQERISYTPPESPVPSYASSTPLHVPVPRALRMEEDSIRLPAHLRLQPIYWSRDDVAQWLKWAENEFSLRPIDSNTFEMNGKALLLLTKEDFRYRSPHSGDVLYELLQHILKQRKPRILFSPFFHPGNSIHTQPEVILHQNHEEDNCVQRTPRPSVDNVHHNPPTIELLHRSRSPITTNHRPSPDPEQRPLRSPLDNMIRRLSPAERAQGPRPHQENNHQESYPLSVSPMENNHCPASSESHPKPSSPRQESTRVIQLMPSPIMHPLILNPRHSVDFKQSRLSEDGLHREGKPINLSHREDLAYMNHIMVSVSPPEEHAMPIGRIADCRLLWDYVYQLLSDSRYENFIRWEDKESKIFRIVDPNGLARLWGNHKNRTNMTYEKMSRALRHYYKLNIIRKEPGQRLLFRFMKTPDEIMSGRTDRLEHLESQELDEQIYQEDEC

Turning to TAGATT, the binding signal in assay [1] was 1.37 fold enrichment (6-mer frequency, TF over GST control); in assay [2] it was 1.31 fold enrichment (6-mer frequency, TF over GST control); in assay [3], 1.13 fold enrichment (6-mer frequency, TF over GST control); in assay [4] it was 1.15 fold enrichment (6-mer frequency, TF over GST control); in assay [5] it was 1.22 fold enrichment (6-mer frequency, TF over GST control); in assay [6], 1.11 fold enrichment (6-mer frequency, TF over GST control). Also, the binding signal in assay [7] was 1 fold enrichment (6-mer frequency, TF over GST control); in assay [8] it was 1.17 fold enrichment (6-mer frequency, TF over GST control).

With CCTCGT, the binding signal in assay [1] was 1.23 fold enrichment (6-mer frequency, TF over GST control); in assay [2], 1.2 fold enrichment (6-mer frequency, TF over GST control); in assay [3] it was 1.25 fold enrichment (6-mer frequency, TF over GST control); in assay [4], 1.19 fold enrichment (6-mer frequency, TF over GST control); in assay [5], 1.17 fold enrichment (6-mer frequency, TF over GST control); in assay [6] it was 1.4 fold enrichment (6-mer frequency, TF over GST control). Moreover, the binding signal in assay [7] is 1.27 fold enrichment (6-mer frequency, TF over GST control); in assay [8], 1.23 fold enrichment (6-mer frequency, TF over GST control).

Turning to CCTCAT, the binding signal in assay [1] is 1.32 fold enrichment (6-mer frequency, TF over GST control); in assay [2], 1.37 fold enrichment (6-mer frequency, TF over GST control); in assay [3], 1.29 fold enrichment (6-mer frequency, TF over GST control); in assay [4], 1.31 fold enrichment (6-mer frequency, TF over GST control); in assay [5] it was 1.25 fold enrichment (6-mer frequency, TF over GST control); in assay [6], 1.58 fold enrichment (6-mer frequency, TF over GST control). The binding signal was 1.32 fold enrichment (6-mer frequency, TF over GST control) in assay [7] and 1.39 fold enrichment (6-mer frequency, TF over GST control) in assay [8].

In the case of TGACAA, the binding signal in assay [1] is 1.23 fold enrichment (6-mer frequency, TF over GST control); in assay [2] it was 1.34 fold enrichment (6-mer frequency, TF over GST control); in assay [3], 1.27 fold enrichment (6-mer frequency, TF over GST control); in assay [4], 1.21 fold enrichment (6-mer frequency, TF over GST control); in assay [5], 1.31 fold enrichment (6-mer frequency, TF over GST control); in assay [6], 1.23 fold enrichment (6-mer frequency, TF over GST control). Further, the binding signal was 1.26 fold enrichment (6-mer frequency, TF over GST control) in assay [7] and 1.23 fold enrichment (6-mer frequency, TF over GST control) in assay [8].

For TGCCAT, the binding signal was 1.17 fold enrichment (6-mer frequency, TF over GST control) in assay [1]; 1.09 fold enrichment (6-mer frequency, TF over GST control) in assay [2]; 1.05 fold enrichment (6-mer frequency, TF over GST control) in assay [3]; 1.19 fold enrichment (6-mer frequency, TF over GST control) in assay [4]; 1.09 fold enrichment (6-mer frequency, TF over GST control) in assay [5]; 1.08 fold enrichment (6-mer frequency, TF over GST control) in assay [6]. Moreover, the binding signal in assay [7] is 1.2 fold enrichment (6-mer frequency, TF over GST control); in assay [8], 1.1 fold enrichment (6-mer frequency, TF over GST control).

Take TACAAC: the binding signal in assay [1] is 1.1 fold enrichment (6-mer frequency, TF over GST control); in assay [2], 1.11 fold enrichment (6-mer frequency, TF over GST control); in assay [3], 1.12 fold enrichment (6-mer frequency, TF over GST control); in assay [4], 1.17 fold enrichment (6-mer frequency, TF over GST control); in assay [5], 1.09 fold enrichment (6-mer frequency, TF over GST control); in assay [6] it was 1.09 fold enrichment (6-mer frequency, TF over GST control). Also, the binding signal in assay [7] was 1.15 fold enrichment (6-mer frequency, TF over GST control); in assay [8], 1.11 fold enrichment (6-mer frequency, TF over GST control).

On to GTTCAC, for which the binding signal is 1.29 fold enrichment (6-mer frequency, TF over GST control) in assay [1]; 1.25 fold enrichment (6-mer frequency, TF over GST control) in assay [2]; 1.28 fold enrichment (6-mer frequency, TF over GST control) in assay [3]; 1.23 fold enrichment (6-mer frequency, TF over GST control) in assay [4]; 1.29 fold enrichment (6-mer frequency, TF over GST control) in assay [5]; 1.13 fold enrichment (6-mer frequency, TF over GST control) in assay [6]. The binding signal in assay [7] was 1.19 fold enrichment (6-mer frequency, TF over GST control); in assay [8], 1.2 fold enrichment (6-mer frequency, TF over GST control).

Consider TTTATT, for which the binding signal in assay [1] is 1.21 fold enrichment (6-mer frequency, TF over GST control); in assay [2], 1.44 fold enrichment (6-mer frequency, TF over GST control); in assay [3], 1.21 fold enrichment (6-mer frequency, TF over GST control); in assay [4], 1.2 fold enrichment (6-mer frequency, TF over GST control); in assay [5] it was 1.31 fold enrichment (6-mer frequency, TF over GST control); in assay [6], 1.24 fold enrichment (6-mer frequency, TF over GST control). Also, the binding signal in assay [7] was 1.33 fold enrichment (6-mer frequency, TF over GST control); in assay [8], 1.28 fold enrichment (6-mer frequency, TF over GST control).
